Screening results as filed in PubChem.
Only some compounds are listed: those with a hit (about 1.6% of all), similar ones and a draw of the others.
Dyrk1A ADPGlo: Dyrk1A (rat) kinase inhibition | ADP-Glo luminescence, NFATc1 peptide | AID 504441 | 310,000 tested, 0.43% active | inhibition, % at 12.5 µM | Q63470; in the data active = inhibition above about 50%;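 also: plate controls were vehicle with enzyme for no effect and no enzyme for full effect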
Bfl-1 A1 inh: inhibitors of the anti-apoptotic protein A1, read as caspase activation | caspase activation, % (concentration not given with the values) | AID 2462 | 330,000 tested, 0.066% active | MEF A1-2A-BIM cells, Caspase-Glo 3/7 luminescence, 3 h; percent of clofoctol response, vehicle zero;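 active = over half of replicate activation scores above 10%, or exactly half above 10 with the replicate mean above 10; inconclusive = replicate mean below 10 yet half the replicates above 10; inactive = over half of replicates below 10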
dFosB act-1: enhances mouse delta FosB homodimer DNA binding; P13346; purified delta FosB, TAMRA-CDK5 oligo fluorescence polarization; percent of positive-control signal above neutral wells; activation, % at 25 µM; 340,000 tested, 0.99% active;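 active = mean activation above about 17%, with every replicate also reaching it, limit read from the data, passing the limit was not always enough; inconclusive = only one of the two conditions met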
Beta2AR agonist: activates human beta-2 adrenergic receptor causing internalization | Am2.2-beta2AR cells, FAP receptor internalization, flow cytometry | 340,000 tested, 0.43% active | AID 504454 | response, % (concentration not given with the values);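 active = response above a set limit, near 3 SD of response in nonfluorescent compounds, cut at about 42% in these data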
Target sequence (P07550 whole entry, looked up): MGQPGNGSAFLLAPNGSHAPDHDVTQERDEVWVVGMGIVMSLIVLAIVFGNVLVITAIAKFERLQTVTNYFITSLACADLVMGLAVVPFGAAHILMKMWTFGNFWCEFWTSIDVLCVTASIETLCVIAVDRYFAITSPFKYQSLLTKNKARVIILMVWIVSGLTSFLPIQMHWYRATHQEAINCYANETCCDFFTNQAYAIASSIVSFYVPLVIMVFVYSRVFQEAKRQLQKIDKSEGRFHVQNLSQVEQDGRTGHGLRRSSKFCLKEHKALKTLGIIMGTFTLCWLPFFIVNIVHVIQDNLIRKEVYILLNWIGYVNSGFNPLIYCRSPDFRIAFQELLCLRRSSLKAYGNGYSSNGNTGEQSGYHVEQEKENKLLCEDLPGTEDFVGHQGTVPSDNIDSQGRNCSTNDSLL
dFosB act-2: activators of mouse delta FosB homodimer DNA binding; shares compounds with dFosB act-1; purified delta FosB, TAMRA-CDK5 oligo fluorescence polarization; normalised: neutral wells 0, positive control 100; activation, % at 24.9 µM; 2,400 tested, under 10 active; AID 588690;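 active = highest replicate activation at or above 34% and every replicate reaching that threshold; inconclusive = meets only one of the two criteria; inactive = meets neither criterion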;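 also: higher polarization means more probe DNA bound by delta FosB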
* hit, by the source's call; ? = inconclusive; · = no result given.

SMILES	Dyrk1A ADPGlo	Bfl-1 A1 inh	dFosB act-1	Beta2AR agonist	dFosB act-2
COc1ccc(N(CC(=O)N2CCN(c3ccc(Cl)cc3)CC2)S(=O)(=O)c2c(C)n[nH]c2C)cc1	4	0	77*	3	0
CN(CC(=O)Nc1ccc(F)c(F)c1F)C(=O)Cc1ccc2c(c1)OCCO2	-5	1	-1	-3	·
O=C(N/N=C/C=C/c1ccccc1[N+](=O)[O-])c1ccncc1	0	0	-4	-5	·
Cc1cccc(NC(=O)CCCn2c(=S)[nH]c3ccccc3c2=O)c1	0	0	25*	2	1
Nc1nc(CN2CCc3ccccc3C2)nc(Nc2ccccc2)n1	2	0	27*	11	8
O=C(C1CCCC1)N1CCN(S(=O)(=O)c2ccc(F)c(F)c2F)CC1	0	0	-3	4	·
O=C(Nc1nc(-c2cccnc2)cs1)c1ccccc1Cl	-8	?	24*	-1	7
CCn1cc(S(=O)(=O)Nc2cc(C(=O)OC)ccc2C)cn1	-2	-1	-1	5	·
Cc1cccc(C)c1NC(=O)CNC(=O)c1cccc(S(=O)(=O)NCc2cccs2)c1	-7	-1	24*	-2	-2
C#CCOCCOCCOCCNc1nc(N2CCN(C(=O)CCCCCCCCCCNC(=O)[C@H](CO)n3cc(CCCCCN)nn3)CC2)nc(N2CCN(C(=O)CCCCCCCCCCNC(=O)[C@H](CCCN=C(N)N)n3cc(C[C@@H](C)CC)nn3)CC2)n1	·	-1	·	·	·
CCc1ccc2nc3nc(C)cc(C)c3c(N)c2c1	-6	0	?	20	·
Nc1ccc(S(=O)(=O)Nc2nccc(/C=C/c3ccc(Cl)cc3Cl)n2)cc1	-8	0	40*	22	-4
O=C(Cn1nc(-c2ccc3c(c2)OCCO3)ccc1=O)Nc1ccc(-n2cnnn2)cc1	-2	-1	81*	7	6
CC1(NC(=O)CC(c2ccccc2)(c2ccccc2)c2ccccc2)CCN(CCCc2ccccc2)C1=O (stereo not drawn)	-1	1	-13	·	·
Cn1cccc1C(=O)NC1CCCCCC1	·	·	-3	7	·
CCOC(=O)N1CCN(S(=O)(=O)c2ccc(C(=O)Nc3nc4ccccc4s3)cc2)CC1	-7	-1	23*	-9	0
COc1ccccc1N1C(=O)c2ccccc2NC1c1ccncc1 (stereo not drawn)	-5	0	4	6	·
COc1cccc(-c2cc(C(=O)Nc3cnn(Cc4ccccc4C)c3)no2)c1	-4	0	43*	12	1
COC(=O)C1=C(C)N(Cc2ccccc2)C(=NCc2ccccc2)N[C@H]1c1cccc(F)c1	-5	0	-14	28	·
O=c1oc2c(-c3ccc([N+](=O)[O-])cc3)cc(O)cc2s1	1	1	15	8	·
Cc1ccc(CCNC(=O)C2CCCN(S(=O)(=O)c3cccc4nsnc34)C2)cc1 (stereo not drawn)	-3	1	47*	0	3
COc1ccc(C(=O)/C=C2\C(=O)Nc3ccc(Br)cc32)cc1	-5	·	-11	2	·
O=C(NCc1ccc2c(c1)OCO2)C1CCN(C(=O)Nc2ccc(Cl)cc2)CC1	-2	0	20*	-5	4
CCOC(=O)/C=C/C(=O)Nc1ccc(S(=O)(=O)Nc2c(C)cc(C)cc2C)cc1	1	1	20*	-5	6
CCOc1ccccc1NC(=O)Cn1nnc(C(=O)Nc2ccccc2Cl)c1N	1	·	11	-3	·
SMILES	Dyrk1A ADPGlo	Bfl-1 A1 inh	dFosB act-1	Beta2AR agonist	dFosB act-2
COc1cccc(NC(=S)NC(=O)/C=C/c2ccc(F)cc2)c1	-2	0	34*	5	-1
COc1ccc(/C=N/NC(=O)c2ccc(Cl)cc2)cc1Cn1cc(Cl)cn1	0	0	40*	2	1
Cc1cc(C)cc(NC(=O)C(OC(=O)c2ccc(NC(=O)CC#N)cc2)c2ccccc2)c1 (stereo not drawn)	3	0	28*	7	3
Cc1ccc(C(=O)N2CCN(Cc3ccccc3)CC2)cc1S(=O)(=O)N1CCOCC1	-1	·	9	18	·
O=C(Cn1cnc2sc(-c3ccccc3)cc2c1=O)NCCc1ccccc1	1	1	53*	-3	2
COc1ccc(CCNC(=O)c2nnn(CC(=O)Nc3ccc(C)cc3C)c2N)cc1OC	-1	-1	53*	-3	6
Nc1c(Cl)c(Cl)nc(C(=O)OCC(=O)NC2CCCCC2)c1Cl	-5	0	-10	6	·
CC(=O)c1ccc(N2CCN(C(=O)/C=C/c3ccc4ccccc4n3)CC2)cc1	0	0	40*	1	3
CCOc1ccc2nc(NC(=O)CC3Oc4ccccc4NC3=O)sc2c1 (stereo not drawn)	-4	0	29*	-1	3
O=C(Cn1nnc(-c2ccc(CN3CCOCC3)cc2)n1)N(c1ccccc1)c1ccccc1	-1	0	-10	19	·
CC(C)(C)OC(=O)NCc1ccc(NC(=O)c2nc[nH]c2C(=O)NCCNC(=O)c2[nH]cnc2C(=O)Nc2ccc(CNC(=O)OC(C)(C)C)cc2)cc1	2	1	40*	18	2
COc1ccc(N2CCN(c3cc(C)c4ccc(O)cc4n3)CC2)cc1	0	-1	1	-5	·
Cc1cc(C)c(NS(=O)(=O)c2ccc(NC(=O)c3cccs3)cc2)c(C)c1	-10	1	26*	-17	-7
COCCNC(=O)COc1ncnc2ccc(Br)cc12	4	0	-3	-1	·
Cc1cc(OCC(=O)N2CCN(c3cccc(Cl)c3)CC2)c2c(C)c(C)c(=O)oc2c1	2	1	39*	14	0
CCCCn1c(N)c(N(CC(C)C)C(=O)c2ccc(S(=O)(=O)N3CCCCC3)cc2)c(=O)[nH]c1=O	3	1	3	-8	·
CS(=O)(=O)c1cccc(C(=O)OCC(=O)NC(=O)Nc2ccccc2F)c1	3	1	22*	-3	3
NS(=O)(=O)c1ccc(CNC(=O)c2cc(=O)c3cc(Cl)ccc3o2)cc1	4	1	10	3	·
COc1ccc(OCC(O)CN2CCC(CN3C(=O)c4cccc5cccc(c45)C3=O)CC2)cc1 (stereo not drawn)	16	1	45*	14	2
CCOC(=O)c1cnc(SCC(=O)Nc2cc(OC)cc(OC)c2)nc1N	-5	-1	-1	-13	·
CCCNC(=O)N1CCN(S(C)(=O)=O)CC1	-1	1	-3	10	·
O=C(Nc1cccc([N+](=O)[O-])c1)Nc1cnccn1	·	0	27*	-3	-6
O=c1c(-c2c(O)cc(O)c3c2O[C@H](c2ccc(O)cc2)CC3)c(-c2ccc(O)cc2)oc2cc(O)cc(O)c12	35	-2	31*	4	7
CCOC(=O)COc1cccc2c(=O)n(CC(=O)NCc3ccccc3)ccc12	6	1	-7	19	·
